Inconclusive results are not listed. Active and inactive are the calls of the source. Rule for the calls: active = hit-call score of the fitted dose curve at least 0.9, where 1 is the maximum; inconclusive = response in the unintended direction; inactive = score below 0.9.
These molecules were tested against Estrogen receptor (Homo sapiens) (UniProt P03372) (assay: ATG_hERa_XSP1: Attagene TRANS-FACTORIAL Multi-Species (XSP1) HepG2 Assay for human Estrogen Receptor (ESR1) (AID 2283780)).
Sequence of Estrogen receptor (Homo sapiens) (P03372 whole entry, looked up): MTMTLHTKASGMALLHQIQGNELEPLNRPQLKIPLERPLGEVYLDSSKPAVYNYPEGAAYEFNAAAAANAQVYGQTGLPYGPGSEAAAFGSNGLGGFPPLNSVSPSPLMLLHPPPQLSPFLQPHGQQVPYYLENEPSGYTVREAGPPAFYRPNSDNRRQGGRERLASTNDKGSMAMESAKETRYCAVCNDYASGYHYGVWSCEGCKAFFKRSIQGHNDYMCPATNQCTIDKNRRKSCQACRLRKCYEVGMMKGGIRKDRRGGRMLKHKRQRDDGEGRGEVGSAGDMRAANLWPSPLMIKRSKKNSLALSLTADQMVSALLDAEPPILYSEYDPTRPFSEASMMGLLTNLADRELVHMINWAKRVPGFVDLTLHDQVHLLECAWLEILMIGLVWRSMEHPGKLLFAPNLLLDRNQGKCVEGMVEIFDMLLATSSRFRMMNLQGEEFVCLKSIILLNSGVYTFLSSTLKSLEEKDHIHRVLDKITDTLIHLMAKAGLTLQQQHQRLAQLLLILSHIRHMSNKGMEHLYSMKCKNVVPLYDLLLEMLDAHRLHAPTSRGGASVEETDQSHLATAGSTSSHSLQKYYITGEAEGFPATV
Protocol: ATG_XSP1_multi-species_TRANS is a cell-based, multiplexed assay created by modifying the existing Attagene TRANS-FACTORIAL system to include a panel of nuclear receptors from some or all the following species: human (Homo sapiens), mouse (Mus musculus), frog (Xenopus laevis), zebrafish (Danio rerio), chicken (Gallus gallus), and turtle (Chrysemys picta). The ECOTOX-FACTORIAL format uses HepG2, a human liver cell line, with measurements taken at 24 hours after chemical dosing in a 24-well plate. Xsp1 included 3 nM 6-alpha-fluorotestosterone to partially stimulate the androgen receptor.ATG_hERa_XSP1 is one of 29 assay components measured or calculated from the ATG_XSP1_multi-species_TRANS assay. It is designed to make measurements of mRNA induction, a form of inducible reporter, as detected with fluorescence intensity signals by Reverse transcription polymerase chain reaction (RT-PCR) and Capillary electrophoresis technology.The assay endpoint ATG_hERa_XSP1 was analyzed in the positive analysis fitting direction relative to DMSO as the negative control and baseline of activity. Using a type of inducible reporter, measures of mRNA for gain-of-signal activity can be used to understand the reporter gene at the transcription factor-level as they relate to the gene ER. Furthermore, this assay endpoint can be referred to as a primary readout, because this assay has produced multiple assay endpoints where this one serves a reporter gene function. To generalize the intended target to other relatable targets, this assay endpoint is annotated to the nuclear receptor intended target family, where the subfamily is steroidal.
Human liver HepG2 cells are transiently transfected with multiple reporter transcription units (MRTUs) in 6-well plates using FuGene 6 reagent (Roche; 3 ml FuGene/1 mg DNA). The MRTU constructs are regulated by a cis-regulating element (promoter). […] A major difference between the CIS and TRANS system is that in CIS activities of endogenous TFs are measured, whereas the TRANS assay evaluates changes in activities of exogenous, chimeric NR-Gal4 proteins. […] At the end of 24 hour incubation, total RNA was isolated using TriZol reagent (Invitrogen). The isolated RNA is then reverse-transcribed using oligo(dT) primer and Mo-MLV reverse transcriptase (Invitrogen) with DNAse I (Ambion) treatment for 30 min. The one-tenth of the produced cDNA was amplified by PCR using Taq DNA polymerase (Invitrogen) and two reporter sequence-specific primers. The PCR products were fluorescently labeled by primer extension with 6-arboxyfluorescein (6-FAM) 5'-labeled reporter sequence-specific primer (2 min at 95 C, 20 s at 68 C and 10 min at 72 C) and these products were digested with 5U of HpaI (New England Biolabs) for 2h at 37 C. The fragments were purified using Qiaquick PCR columns (Qiagen), analyzed on an ABI 3130xL genetic analyzer (Applied Biosystems) with peak positions identified by using a set of X-rhodamine (ROX)-labeled MapMarker1000 molecular weight standards (BioVentures). The raw capillary electrophoresis data was processed using Attagraph software (Attagene).
In the case of `CCCCOC(=O)c1ccccc1C(=O)OCCCC`, the AC50 is reported as 19.9 µM (active). For `COP(=S)(OC)Oc1nc(Cl)c(Cl)cc1Cl`, the AC50 was 27.1 µM (active). In the case of `CCCCC(CC)COC(=O)c1ccccc1C(=O)OCC(CC)CCCC` (centres undefined), the outcome is reported as “inactive”. `CON(C)C(=O)Nc1ccc(Cl)c(Cl)c1` was tested, and the AC50 was 9.61 µM (active). `COc1ccc(C(c2ccc(OC)cc2)C(Cl)(Cl)Cl)cc1` was tested, and the AC50 was 0.821 µM (active). `C=CC1(C)OC(=O)N(c2cc(Cl)cc(Cl)c2)C1=O` (centres undefined) was tested, and the AC50 was 100 µM (active). For `CC(C)Oc1cc(-n2nc(C(C)(C)C)oc2=O)c(Cl)cc1Cl`, the AC50 was 6.88 µM (active). With `C#CCOS(=O)OC1CCCCC1Oc1ccc(C(C)(C)C)cc1` (centres undefined) the AC50 was 5.29 µM (active). For `CCCN(CCC)c1c([N+](=O)[O-])cc(S(N)(=O)=O)cc1[N+](=O)[O-]`, the AC50 was 13.2 µM (active). In the case of `COC(=O)N(OC)c1ccccc1COc1ccn(-c2ccc(Cl)cc2)n1`, the outcome is reported as “inactive”. For `CCCC1COC(Cn2cncn2)(c2ccc(Cl)cc2Cl)O1` (centres undefined), the outcome was “inactive”. In the case of `CC(C)(C)c1ccc(CSc2cnn(C(C)(C)C)c(=O)c2Cl)cc1`, the outcome is reported as “inactive”. For `OC(c1ccc(Cl)cc1)(c1cncnc1)c1ccccc1Cl` (centres undefined), the AC50 was 2.22 µM (active). In the case of `CO/C=C(/C(=O)OC)c1ccccc1Oc1cc(Oc2ccccc2C#N)ncn1`, the outcome is reported as “inactive”.
